# Assay results: article PMC5540273 (PLoS ONE, 2017)
# Experiments:
# TIE2 = tested on: T1, TIE2
# T1 construct: gene TEK
# TRKA = tested on: T2, TRKA
# T2 construct: gene NTRK1
# 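Further: kd values determined as follow-up on hits from a single-replicate KINOMEscan panel screen.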
smiles,measurement,setting,value
Cl.Cl.Cl.N#Cc1ccc(CCNc2nccc(-c3cccc(CN4CCNCC4)c3)n2)cc1 [GSK2137462],Kd,STK33,3.9 µM
same,Kd,WEE1,> 10 µM
same,Kd,WNK4,> 10 µM
CS(=O)(=O)Cc1ccc(Nc2nccc(-c3c(-c4cccc(NC(=O)C5CCCCC5)c4)nn4ncccc34)n2)cc1 [GSK350559],Kd,STK36,0.067 µM
CNCc1ccc2nc(NC(=O)c3ccc(C(C)(C)C)cc3)cn2c1,Kd,TAOK1,> 10 µM
same,Kd,TAOK3,> 10 µM
Cn1cncc1C(=O)NC1CCN(c2ccnc(Nc3ccc(F)cc3)n2)C1 (stereo not drawn) [GSK1379717],Kd,TESK1,> 10 µM
same,Kd,TXK,> 10 µM
COc1cccc(CNC(=O)NC2CCN(c3ccnc(Nc4ccc(F)cc4)n3)C2)c1 (stereo not drawn) [GSK1379723],Kd,TESK1,9.8 µM
same,Kd,TXK,> 10 µM
COc1ccc2cc(-c3nc(-c4ccccc4C(C)C)[nH]c3-c3ccncc3)ccc2c1 [SB-660566],Kd,TGFBR1,0.77 µM
same,Kd,TIE2,0.16 µM
Cc1nccc(-c2c(-c3ccc(F)cc3)ncn2CCCN2CCOCC2)n1.Cl [SB-282975],Kd,TIE2,> 10 µM
NS(=O)(=O)c1cccc(N/C=C2\C(=O)Nc3ccc(S(=O)(=O)Cc4c(Cl)cccc4Cl)cc32)c1 [GSK398099],Kd,TNIK,0.33 µM
Nc1nccc(-c2c(-c3ccc(F)cc3)ncn2C2CCN(Cc3ccccc3)CC2)n1 [SB-219980],Kd,TNIK,4.1 µM
O=C(Nc1n[nH]c2nc(-c3cccs3)c(Br)cc12)C1CC1 [SB-735297],Kd,TNNI3K,> 10 µM
COC(=O)C(Cc1ccccc1)NC(=O)NC1CCN(c2ccnc(Nc3ccc(F)cc3)n2)C1 (stereo not drawn) [GSK1379714],Kd,TRKA,1.5 µM
O=C(Nc1n[nH]c2cc(-c3ccsc3)ccc12)C1CC1 [SB-732932],Kd,TRKA,3.1 µM
